Test results: ChEMBL document CHEMBL1961873, “Compounds: GSK PKIS; Assays: Nanosyn kinase panel” (2012)

Tests used:
[1] = target: T1, Mitogen-activated protein kinase 12 (Homo sapiens) (UniProt P53778); conditions: at 1 µM;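 also: values are averaged p38gamma kinase inhibition readings, compounds tested at 1 µM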
T1 sequence (whole entry): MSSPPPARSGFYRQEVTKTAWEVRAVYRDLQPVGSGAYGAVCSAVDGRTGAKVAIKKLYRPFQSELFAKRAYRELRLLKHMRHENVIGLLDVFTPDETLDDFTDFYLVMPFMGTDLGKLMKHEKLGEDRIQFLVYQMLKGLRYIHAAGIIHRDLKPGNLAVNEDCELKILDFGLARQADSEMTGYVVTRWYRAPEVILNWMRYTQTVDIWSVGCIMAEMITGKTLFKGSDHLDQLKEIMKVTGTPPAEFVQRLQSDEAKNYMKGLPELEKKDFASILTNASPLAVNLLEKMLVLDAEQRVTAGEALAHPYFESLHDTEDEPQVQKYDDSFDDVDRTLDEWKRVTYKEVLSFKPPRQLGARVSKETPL

[2] = target: SRSF protein kinase 1 (Homo sapiens) (UniProt Q96SB4); conditions: at 0.1 µM
[3] = target: SRSF protein kinase 1 (Homo sapiens) (UniProt Q96SB4); conditions: at 1 µM
[4] = target: Phosphatidylinositol 4,5-bisphosphate 3-kinase catalytic subunit alpha isoform (Homo sapiens) (UniProt P42336); conditions: at 0.1 µM
[5] = target: Phosphatidylinositol 4,5-bisphosphate 3-kinase catalytic subunit alpha isoform (Homo sapiens) (UniProt P42336); conditions: at 1 µM
[6] = target: T2, Phosphatidylinositol 4,5-bisphosphate 3-kinase catalytic subunit delta isoform (Homo sapiens) (UniProt O00329); conditions: at 0.1 µM
T2 sequence (whole entry): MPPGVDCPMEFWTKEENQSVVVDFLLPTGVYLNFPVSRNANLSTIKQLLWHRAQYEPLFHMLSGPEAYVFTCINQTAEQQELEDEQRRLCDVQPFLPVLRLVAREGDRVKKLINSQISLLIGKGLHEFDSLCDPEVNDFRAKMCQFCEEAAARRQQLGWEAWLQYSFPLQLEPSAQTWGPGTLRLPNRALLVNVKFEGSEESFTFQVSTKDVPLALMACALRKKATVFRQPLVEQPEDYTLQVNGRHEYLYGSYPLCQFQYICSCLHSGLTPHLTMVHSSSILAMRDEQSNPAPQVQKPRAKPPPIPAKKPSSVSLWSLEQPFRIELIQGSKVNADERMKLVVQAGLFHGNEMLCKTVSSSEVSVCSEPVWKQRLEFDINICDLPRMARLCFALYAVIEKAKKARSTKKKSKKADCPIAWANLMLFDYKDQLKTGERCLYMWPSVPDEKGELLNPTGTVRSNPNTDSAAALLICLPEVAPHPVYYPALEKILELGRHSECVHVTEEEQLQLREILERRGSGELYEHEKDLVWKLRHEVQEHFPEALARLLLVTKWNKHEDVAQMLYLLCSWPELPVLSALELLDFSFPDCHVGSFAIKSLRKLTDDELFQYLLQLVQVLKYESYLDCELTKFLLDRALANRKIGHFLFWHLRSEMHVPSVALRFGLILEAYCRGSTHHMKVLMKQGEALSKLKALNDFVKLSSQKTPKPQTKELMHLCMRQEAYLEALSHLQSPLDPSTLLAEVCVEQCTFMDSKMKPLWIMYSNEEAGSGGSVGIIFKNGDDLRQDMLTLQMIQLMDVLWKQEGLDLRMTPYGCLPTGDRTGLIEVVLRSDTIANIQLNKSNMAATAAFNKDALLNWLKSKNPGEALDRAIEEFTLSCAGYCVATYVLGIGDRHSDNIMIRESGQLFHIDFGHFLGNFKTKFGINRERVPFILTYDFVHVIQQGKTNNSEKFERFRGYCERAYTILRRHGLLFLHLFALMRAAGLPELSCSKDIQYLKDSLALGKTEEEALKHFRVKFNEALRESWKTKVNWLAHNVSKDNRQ

[7] = target: T2, Phosphatidylinositol 4,5-bisphosphate 3-kinase catalytic subunit delta isoform (Homo sapiens); conditions: at 1 µM
[8] = target: Phosphatidylinositol 4-kinase beta (Homo sapiens) (UniProt Q9UBF8); conditions: at 0.1 µM
[9] = target: Phosphatidylinositol 4-kinase beta (Homo sapiens) (UniProt Q9UBF8); conditions: at 1 µM
[10] = target: Sphingosine kinase 1 (Homo sapiens) (UniProt Q9NYA1); conditions: at 0.1 µM
[11] = target: Sphingosine kinase 1 (Homo sapiens) (UniProt Q9NYA1); conditions: at 1 µM
[12] = target: T3, Sphingosine kinase 2 (Homo sapiens) (UniProt Q9NRA0); conditions: at 0.1 µM
T3 sequence (whole entry): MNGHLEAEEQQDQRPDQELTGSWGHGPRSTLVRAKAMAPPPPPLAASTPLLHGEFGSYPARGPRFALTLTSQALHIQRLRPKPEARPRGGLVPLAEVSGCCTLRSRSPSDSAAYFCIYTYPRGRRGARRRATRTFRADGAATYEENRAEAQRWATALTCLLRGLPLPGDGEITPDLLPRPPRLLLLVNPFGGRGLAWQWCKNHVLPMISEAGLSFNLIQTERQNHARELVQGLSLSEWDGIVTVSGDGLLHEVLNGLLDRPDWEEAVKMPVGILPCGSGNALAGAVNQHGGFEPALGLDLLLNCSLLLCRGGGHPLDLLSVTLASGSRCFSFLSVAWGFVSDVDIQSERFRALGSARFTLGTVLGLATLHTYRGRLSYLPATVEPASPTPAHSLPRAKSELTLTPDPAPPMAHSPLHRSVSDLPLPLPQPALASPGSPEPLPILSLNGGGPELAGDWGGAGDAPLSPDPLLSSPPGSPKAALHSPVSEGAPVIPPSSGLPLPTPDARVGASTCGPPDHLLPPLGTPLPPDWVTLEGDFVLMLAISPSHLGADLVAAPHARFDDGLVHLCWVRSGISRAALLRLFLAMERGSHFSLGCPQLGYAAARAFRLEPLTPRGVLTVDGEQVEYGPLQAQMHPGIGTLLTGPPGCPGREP

[13] = target: T3, Sphingosine kinase 2 (Homo sapiens); conditions: at 1 µM
[14] = target: Casein kinase II subunit alpha (Homo sapiens) (UniProt P68400); conditions: at 0.1 µM
[15] = target: Casein kinase II subunit alpha (Homo sapiens) (UniProt P68400); conditions: at 1 µM
[16] = target: T4, Inhibitor of nuclear factor kappa-B kinase subunit alpha (Homo sapiens) (UniProt O15111); conditions: at 0.1 µM
T4 sequence (whole entry): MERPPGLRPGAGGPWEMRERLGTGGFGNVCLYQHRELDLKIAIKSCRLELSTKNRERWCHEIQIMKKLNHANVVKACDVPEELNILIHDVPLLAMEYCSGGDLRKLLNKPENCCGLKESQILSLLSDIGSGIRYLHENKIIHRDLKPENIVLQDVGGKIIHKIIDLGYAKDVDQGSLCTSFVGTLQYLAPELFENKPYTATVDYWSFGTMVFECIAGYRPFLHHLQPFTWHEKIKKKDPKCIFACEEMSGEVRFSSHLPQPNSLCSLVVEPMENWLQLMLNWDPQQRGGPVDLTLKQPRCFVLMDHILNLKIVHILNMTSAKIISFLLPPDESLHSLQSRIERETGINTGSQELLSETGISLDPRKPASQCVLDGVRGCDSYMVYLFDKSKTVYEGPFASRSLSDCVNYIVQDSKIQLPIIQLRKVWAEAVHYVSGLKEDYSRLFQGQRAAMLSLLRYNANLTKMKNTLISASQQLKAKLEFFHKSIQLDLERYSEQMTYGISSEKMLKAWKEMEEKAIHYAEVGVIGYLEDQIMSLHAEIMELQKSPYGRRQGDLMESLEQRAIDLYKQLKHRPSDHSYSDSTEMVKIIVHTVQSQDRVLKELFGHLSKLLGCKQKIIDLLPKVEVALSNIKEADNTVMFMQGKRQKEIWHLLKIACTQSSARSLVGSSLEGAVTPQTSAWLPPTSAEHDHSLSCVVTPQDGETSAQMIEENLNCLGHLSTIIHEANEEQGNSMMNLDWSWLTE

[17] = target: T4, Inhibitor of nuclear factor kappa-B kinase subunit alpha (Homo sapiens); conditions: at 1 µM
[18] = target: T5, Inhibitor of nuclear factor kappa-B kinase subunit beta (Homo sapiens) (UniProt O14920); conditions: at 0.1 µM
T5 sequence (whole entry): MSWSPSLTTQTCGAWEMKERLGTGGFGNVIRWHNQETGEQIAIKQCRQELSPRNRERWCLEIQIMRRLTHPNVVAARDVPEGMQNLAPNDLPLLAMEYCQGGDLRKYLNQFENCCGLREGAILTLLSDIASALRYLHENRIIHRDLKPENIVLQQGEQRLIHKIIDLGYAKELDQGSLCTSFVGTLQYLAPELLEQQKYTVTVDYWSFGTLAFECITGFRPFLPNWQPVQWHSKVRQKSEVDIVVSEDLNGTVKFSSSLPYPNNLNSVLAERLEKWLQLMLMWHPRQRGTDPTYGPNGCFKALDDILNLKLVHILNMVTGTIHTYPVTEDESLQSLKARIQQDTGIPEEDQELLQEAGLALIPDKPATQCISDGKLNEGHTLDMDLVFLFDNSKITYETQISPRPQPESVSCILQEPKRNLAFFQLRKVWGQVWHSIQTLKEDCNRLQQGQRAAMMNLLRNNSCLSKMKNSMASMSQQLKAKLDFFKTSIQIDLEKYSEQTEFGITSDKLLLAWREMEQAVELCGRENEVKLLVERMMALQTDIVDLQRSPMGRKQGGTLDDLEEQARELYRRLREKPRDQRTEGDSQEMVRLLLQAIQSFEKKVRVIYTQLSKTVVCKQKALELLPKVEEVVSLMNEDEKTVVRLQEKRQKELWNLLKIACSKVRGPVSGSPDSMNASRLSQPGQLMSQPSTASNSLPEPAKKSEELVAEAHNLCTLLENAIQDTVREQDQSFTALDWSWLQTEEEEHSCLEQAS

[19] = target: T5, Inhibitor of nuclear factor kappa-B kinase subunit beta (Homo sapiens); conditions: at 1 µM
[20] = target: T6, Inhibitor of nuclear factor kappa-B kinase subunit epsilon (Homo sapiens) (UniProt Q14164); conditions: at 0.1 µM;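 also: mean inhibition of IKKε reported, from the GSK PKIS dataset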
T6 sequence (whole entry): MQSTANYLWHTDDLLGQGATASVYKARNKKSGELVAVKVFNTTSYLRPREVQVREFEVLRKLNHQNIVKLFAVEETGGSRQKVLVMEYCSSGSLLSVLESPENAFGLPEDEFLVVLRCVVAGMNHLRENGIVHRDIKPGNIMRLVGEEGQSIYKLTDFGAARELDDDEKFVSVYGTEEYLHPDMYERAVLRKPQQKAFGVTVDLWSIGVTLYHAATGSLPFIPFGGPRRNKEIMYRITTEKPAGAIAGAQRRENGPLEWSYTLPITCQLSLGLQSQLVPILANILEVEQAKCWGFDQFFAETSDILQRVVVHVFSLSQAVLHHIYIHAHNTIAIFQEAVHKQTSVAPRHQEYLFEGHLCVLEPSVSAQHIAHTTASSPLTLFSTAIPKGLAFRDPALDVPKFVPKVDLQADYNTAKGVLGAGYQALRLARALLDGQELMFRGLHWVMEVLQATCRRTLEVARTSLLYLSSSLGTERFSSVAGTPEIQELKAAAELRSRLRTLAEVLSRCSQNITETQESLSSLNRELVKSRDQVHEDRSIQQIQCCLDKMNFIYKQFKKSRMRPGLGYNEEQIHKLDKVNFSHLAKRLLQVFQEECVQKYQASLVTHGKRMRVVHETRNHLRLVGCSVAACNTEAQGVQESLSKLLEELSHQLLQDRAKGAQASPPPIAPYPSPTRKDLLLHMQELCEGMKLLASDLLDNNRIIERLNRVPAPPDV

Chain of SRSF protein kinase 1 (Homo sapiens) (Q96SB4 whole entry, canonical isoform): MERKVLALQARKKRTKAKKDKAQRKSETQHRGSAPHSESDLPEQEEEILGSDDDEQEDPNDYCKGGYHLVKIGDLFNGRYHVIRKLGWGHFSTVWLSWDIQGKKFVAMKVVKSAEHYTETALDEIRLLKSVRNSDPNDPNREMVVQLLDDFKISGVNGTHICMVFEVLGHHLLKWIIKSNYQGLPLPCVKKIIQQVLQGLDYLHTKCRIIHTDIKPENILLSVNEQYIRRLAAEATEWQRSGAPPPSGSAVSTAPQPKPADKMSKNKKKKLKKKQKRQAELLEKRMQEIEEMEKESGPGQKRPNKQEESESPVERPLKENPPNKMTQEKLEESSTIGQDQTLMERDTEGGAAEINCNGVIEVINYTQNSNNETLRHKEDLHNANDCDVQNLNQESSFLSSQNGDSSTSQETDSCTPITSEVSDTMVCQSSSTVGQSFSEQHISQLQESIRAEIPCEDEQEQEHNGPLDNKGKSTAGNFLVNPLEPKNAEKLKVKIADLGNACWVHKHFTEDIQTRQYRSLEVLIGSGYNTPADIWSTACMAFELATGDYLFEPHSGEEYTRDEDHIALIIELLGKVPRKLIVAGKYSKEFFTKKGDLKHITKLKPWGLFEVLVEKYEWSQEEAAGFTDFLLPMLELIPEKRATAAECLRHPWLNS
Chain of Phosphatidylinositol 4,5-bisphosphate 3-kinase catalytic subunit alpha isoform (Homo sapiens) (P42336 whole entry, canonical isoform): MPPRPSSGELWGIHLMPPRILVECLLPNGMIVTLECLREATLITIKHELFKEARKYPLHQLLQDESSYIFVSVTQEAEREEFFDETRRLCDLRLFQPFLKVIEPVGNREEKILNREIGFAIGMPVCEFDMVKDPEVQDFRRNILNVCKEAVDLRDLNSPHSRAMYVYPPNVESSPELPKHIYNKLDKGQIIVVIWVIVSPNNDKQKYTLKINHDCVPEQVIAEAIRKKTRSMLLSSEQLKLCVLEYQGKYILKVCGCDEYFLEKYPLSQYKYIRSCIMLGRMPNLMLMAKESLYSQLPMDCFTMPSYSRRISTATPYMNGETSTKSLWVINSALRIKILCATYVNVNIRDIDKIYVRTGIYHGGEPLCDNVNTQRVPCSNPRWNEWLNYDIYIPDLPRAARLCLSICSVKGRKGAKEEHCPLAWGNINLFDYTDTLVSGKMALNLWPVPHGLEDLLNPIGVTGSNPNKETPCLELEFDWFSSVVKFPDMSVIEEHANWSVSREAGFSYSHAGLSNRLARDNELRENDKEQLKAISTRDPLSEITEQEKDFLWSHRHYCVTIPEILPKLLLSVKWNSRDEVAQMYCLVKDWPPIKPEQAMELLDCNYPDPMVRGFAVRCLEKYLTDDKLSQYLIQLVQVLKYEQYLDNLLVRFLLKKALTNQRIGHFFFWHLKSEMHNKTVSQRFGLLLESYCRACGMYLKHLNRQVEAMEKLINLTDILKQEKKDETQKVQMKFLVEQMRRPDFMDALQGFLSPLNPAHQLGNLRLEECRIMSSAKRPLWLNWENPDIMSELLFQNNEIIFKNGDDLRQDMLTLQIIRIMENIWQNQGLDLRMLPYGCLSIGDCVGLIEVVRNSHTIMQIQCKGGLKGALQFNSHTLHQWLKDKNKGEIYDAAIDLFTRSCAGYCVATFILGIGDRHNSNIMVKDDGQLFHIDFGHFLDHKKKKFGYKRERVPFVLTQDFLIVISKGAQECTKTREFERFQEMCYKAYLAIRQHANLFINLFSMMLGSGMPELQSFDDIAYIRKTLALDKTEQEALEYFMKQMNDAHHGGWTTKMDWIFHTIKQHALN
Chain of Casein kinase II subunit alpha (Homo sapiens) (P68400 whole entry, looked up): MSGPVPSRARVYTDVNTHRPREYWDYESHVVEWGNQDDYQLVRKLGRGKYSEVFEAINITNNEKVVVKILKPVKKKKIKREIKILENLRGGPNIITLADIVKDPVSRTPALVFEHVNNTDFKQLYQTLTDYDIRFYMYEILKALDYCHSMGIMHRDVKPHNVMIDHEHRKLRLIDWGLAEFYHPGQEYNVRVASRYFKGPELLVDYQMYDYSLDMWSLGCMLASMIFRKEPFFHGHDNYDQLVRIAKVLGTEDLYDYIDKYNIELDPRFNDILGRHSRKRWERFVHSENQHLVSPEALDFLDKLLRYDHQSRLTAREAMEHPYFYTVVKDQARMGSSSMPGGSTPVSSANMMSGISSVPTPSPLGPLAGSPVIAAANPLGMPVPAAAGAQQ
Chain of Sphingosine kinase 1 (Homo sapiens) (Q9NYA1 whole entry): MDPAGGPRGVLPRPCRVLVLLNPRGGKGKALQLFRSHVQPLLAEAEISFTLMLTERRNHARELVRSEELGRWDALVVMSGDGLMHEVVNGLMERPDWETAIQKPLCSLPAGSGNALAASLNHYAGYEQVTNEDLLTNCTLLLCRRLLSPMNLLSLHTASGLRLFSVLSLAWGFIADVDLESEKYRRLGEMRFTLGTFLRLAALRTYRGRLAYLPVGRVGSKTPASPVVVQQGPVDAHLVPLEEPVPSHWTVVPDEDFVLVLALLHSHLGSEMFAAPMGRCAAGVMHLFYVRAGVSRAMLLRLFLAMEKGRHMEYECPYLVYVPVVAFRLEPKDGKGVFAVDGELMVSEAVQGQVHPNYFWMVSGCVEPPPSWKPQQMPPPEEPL
Chain of Phosphatidylinositol 4-kinase beta (Homo sapiens) (Q9UBF8 2-816 limits assumed): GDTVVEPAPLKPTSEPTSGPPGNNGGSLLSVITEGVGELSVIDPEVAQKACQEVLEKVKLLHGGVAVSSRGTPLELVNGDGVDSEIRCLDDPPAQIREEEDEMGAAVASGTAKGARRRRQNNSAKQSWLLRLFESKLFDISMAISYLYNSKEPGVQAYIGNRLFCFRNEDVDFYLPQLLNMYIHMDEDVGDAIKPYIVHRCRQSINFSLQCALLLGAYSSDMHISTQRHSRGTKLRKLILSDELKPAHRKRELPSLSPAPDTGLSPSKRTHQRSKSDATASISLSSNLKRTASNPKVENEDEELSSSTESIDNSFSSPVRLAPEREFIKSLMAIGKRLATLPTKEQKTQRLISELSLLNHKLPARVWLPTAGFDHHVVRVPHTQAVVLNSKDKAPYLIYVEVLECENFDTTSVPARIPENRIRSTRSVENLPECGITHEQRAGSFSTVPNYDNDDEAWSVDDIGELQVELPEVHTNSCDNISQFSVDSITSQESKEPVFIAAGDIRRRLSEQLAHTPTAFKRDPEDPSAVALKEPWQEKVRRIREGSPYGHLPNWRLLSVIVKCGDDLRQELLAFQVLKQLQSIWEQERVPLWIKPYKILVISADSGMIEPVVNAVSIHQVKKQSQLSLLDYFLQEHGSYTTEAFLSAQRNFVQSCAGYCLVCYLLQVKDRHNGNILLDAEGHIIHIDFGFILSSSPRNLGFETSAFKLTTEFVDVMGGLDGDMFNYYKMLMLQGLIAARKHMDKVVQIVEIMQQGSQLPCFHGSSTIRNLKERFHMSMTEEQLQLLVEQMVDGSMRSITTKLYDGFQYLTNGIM

Row | Compound | inhibition [1] | inhibition [2] | inhibition [3] | inhibition [4] | inhibition [5] | inhibition [6] | inhibition [7] | inhibition [8] | inhibition [9] | inhibition [10] | inhibition [11] | inhibition [12] | inhibition [13] | inhibition [14] | inhibition [15] | inhibition [16] | inhibition [17] | inhibition [18] | inhibition [19] | inhibition [20]
1 | COc1ccc2ncn(-c3cc(O[C@H](C)c4ccccc4C(F)(F)F)c(C(N)=O)s3)c2c1 | -0.21% | -0.66% | -1.2% | 0.29% | 4.81% | 2.14% | 12.2% | -1.47% | 1.85% | -1.01% | 2.4% | -0.06% | -2.97% | -0.88% | 5.02% | 3.24% | -5.63% | -5.7% | 1.93% | -0.98%
2 | CCn1c(-c2nonc2N)nc2cncc(C(=O)NCCNC)c21 | 4.44% | -1.97% | -2.66% | 4.3% | 2.53% | 0.31% | 1.82% | 1.26% | 0.69% | 0.59% | -1.79% | -0.3% | 8.93% | 4.41% | 2.99% | 8.82% | 14.1% | 6.55% | 7.92% | 7.73%
3 | CCCNc1cccc(-n2ncc3c(N/N=C/c4ccncc4)ncnc32)c1 | 0.33% | 0.43% | 3.51% | 1.36% | 3.81% | 3.31% | 14.7% | 5.69% | 4.32% | 0.21% | -3.91% | -0.44% | 1.31% | 1.7% | 14.1% | 5.25% | 0.68% | 0.62% | 3.19% | 5.27%
4 | CS(=O)(=O)CCNCc1ccc(-c2ccc3ncnc(Nc4ccc(OCc5cccc(C(F)(F)F)c5)cc4)c3c2)o1 | 6.4% | -2% | -2.32% | 4.42% | 4.38% | 0.9% | 1.81% | 0.98% | -0.43% | 1.49% | 0.32% | 0.1% | 0.04% | 5.1% | 4.66% | 3.34% | 4.53% | 4.47% | 8.68% | 4.74%
5 | N#Cc1cccc(Nc2ncc(-c3ccccc3)o2)c1 | 1.79% | -1.82% | 0.42% | 0.88% | -1.04% | -0.63% | -0.04% | -0.3% | -1.82% | 1.65% | -2.86% | 0.09% | -1.96% | 2.39% | 11.7% | 5.02% | 3.79% | 3.29% | 5.96% | 5.55%
6 | COc1cc2c(cc1Nc1nc(Nc3cccc(F)c3C(N)=O)c3cc[nH]c3n1)N(C(=O)CN1CCN(C(C)C)CC1)CC2 | 2.81% | -3.13% | -1.66% | 0.54% | 0.15% | -1.97% | -0.26% | -0.22% | 0.87% | 0.42% | 1.21% | -0.45% | -0.67% | 6.72% | 10.1% | 2.84% | 4.05% | 5.51% | 1.47% | 3.12%
7 | CCN1CCC(C(=O)Nc2n[nH]c3nnc(-c4cccc(F)c4F)cc23)CC1 | -1.22% | -1.43% | 0.92% | -1.4% | -2.49% | -3.18% | -0.47% | 0.1% | -1.04% | 0.46% | 4.91% | -2.69% | -1.5% | 5.2% | -0.24% | -3.04% | 3.59% | -4.76% | -2.63% | -2.1%
